# PubChem BioAssay
# The source made the active and inactive calls.
# Columns and labels:
# [1] = system: Plasmodium falciparum Sir2 (PF13_0152, Sir2A); assay: pfSir2 binders on small-molecule microarrays, primary screen, biochemical, small-molecule microarray, 635 nm fluorescence (AID 1098); details: small-molecule microarray binding, fluorescence 635 nm; higher = more signal;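 further: score merges spot fluorescence intensity with its signal-to-noise ratio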
# [2] = small-molecule microarray binders of probe aDKK1, primary screen, biochemical, biotinylated probe, 635/667 nm fluorescence (AID 1099); details: higher = more signal;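 further: score merges 667nm spot fluorescence with signal to noise across triplicate slides; reference of the scale not given here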
# [3] = small-molecule microarray binders of probe aCHRDL2, primary screen, biochemical, biotinylated probe, 635/667 nm fluorescence (AID 1100); details: higher = more signal
# [4] = splicing luciferase reporter signal modulators, primary screen, spliceosome inhibition project, cell-based, HEK293, splice +/- reporter (AID 1101); details: luminescence, 24 h, higher = more signal, called active from +8 up or from −8 down;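 further: HEK293 cells carrying a splicing-competent luciferase reporter gene; test concentration not given here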
# [5] = biological target: Fibroblast growth factor 10 (Homo sapiens) (UniProt O15520); assay: FGF10 binders on small-molecule microarrays, primary screen, biochemical, small-molecule microarray, 635 nm fluorescence (AID 1102); details: FGF10 binding, fluorescence 635 nm, higher = more signal
# Sequence of Fibroblast growth factor 10 (Homo sapiens) (O15520 whole entry, looked up): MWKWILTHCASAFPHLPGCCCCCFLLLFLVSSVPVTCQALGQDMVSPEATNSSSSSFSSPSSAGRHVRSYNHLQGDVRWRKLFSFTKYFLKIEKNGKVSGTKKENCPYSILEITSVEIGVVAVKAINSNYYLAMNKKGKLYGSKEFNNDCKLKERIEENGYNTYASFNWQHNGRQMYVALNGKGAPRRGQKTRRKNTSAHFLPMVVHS
# [6] = system: glycogen synthase kinase-3 (GSK3A per assay name; protocol says GSK3B); assay: GSK3 binders on small-molecule microarrays, primary screen, biochemical, small-molecule microarray, 635 nm fluorescence, GSK3A (AID 1103); details: small-molecule microarray binding, fluorescence 635 nm; higher = more signal; further: the record names both GSK3A and GSK3B
# [7] = biological target: Epidermal growth factor receptor (Homo sapiens) (UniProt P00533); assay: EGFR binders on small-molecule microarrays, primary screen, biochemical, small-molecule microarray, 635 nm fluorescence (AID 1104); details: EGFR binding, higher = more signal;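 further: score merges 667 nm emission intensity with spot signal to noise over triplicate slides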
# Sequence of Epidermal growth factor receptor (Homo sapiens) (P00533 whole entry, looked up): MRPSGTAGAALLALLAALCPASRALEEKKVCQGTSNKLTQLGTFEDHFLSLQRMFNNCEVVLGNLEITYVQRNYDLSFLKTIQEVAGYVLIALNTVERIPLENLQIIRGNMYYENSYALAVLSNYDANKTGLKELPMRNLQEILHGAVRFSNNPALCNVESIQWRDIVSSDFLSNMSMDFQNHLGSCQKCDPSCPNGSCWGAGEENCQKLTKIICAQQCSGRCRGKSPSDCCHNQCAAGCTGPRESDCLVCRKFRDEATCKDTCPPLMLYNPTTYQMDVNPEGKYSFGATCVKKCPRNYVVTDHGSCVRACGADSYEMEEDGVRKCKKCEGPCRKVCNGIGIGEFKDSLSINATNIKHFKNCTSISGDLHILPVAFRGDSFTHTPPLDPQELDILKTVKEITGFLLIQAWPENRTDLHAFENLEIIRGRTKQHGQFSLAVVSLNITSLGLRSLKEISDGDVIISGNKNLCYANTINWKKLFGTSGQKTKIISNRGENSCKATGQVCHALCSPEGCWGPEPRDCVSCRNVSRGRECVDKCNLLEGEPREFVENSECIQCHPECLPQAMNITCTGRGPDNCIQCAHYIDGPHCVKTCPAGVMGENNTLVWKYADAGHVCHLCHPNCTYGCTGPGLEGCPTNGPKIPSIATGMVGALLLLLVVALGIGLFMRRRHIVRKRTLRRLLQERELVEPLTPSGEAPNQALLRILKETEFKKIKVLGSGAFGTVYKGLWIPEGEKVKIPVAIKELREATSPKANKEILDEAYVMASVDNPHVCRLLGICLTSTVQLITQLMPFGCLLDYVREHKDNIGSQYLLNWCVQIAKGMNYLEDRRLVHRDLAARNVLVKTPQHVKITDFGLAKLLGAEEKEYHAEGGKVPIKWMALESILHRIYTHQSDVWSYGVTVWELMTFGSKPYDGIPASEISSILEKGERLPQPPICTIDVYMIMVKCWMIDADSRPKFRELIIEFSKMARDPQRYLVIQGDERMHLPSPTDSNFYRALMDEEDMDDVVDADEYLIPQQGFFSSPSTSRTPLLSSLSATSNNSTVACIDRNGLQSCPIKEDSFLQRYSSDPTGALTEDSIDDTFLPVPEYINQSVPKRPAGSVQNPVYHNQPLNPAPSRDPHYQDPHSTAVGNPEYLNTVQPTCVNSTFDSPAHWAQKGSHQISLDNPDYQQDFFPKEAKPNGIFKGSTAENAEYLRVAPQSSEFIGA
# [8] = biological target: Follistatin-related protein 3 (Homo sapiens) (UniProt O95633); assay: FSTL3 binders on small-molecule microarrays, primary screen, biochemical, small-molecule microarray, 635 nm fluorescence (AID 1105); details: FSTL3 binding, higher = more signal;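 further: score merges emission near 667 nm and signal to noise per printed spot across three slides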
# Sequence of Follistatin-related protein 3 (Homo sapiens) (O95633 whole entry, looked up): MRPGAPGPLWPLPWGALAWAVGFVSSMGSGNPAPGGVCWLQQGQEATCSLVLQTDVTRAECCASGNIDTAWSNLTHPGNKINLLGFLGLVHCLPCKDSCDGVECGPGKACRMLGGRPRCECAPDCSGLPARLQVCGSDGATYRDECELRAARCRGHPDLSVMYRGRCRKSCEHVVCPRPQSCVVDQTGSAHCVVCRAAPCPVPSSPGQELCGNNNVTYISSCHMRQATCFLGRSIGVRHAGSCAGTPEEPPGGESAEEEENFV
# [9] = biological target: Dickkopf-related protein 1 (Homo sapiens) (UniProt O94907); assay: DKK1 binders on small-molecule microarrays, primary screen, biochemical, small-molecule microarray, 635 nm fluorescence scan (AID 1106); details: DKK1 binding, higher = more signal;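 further: score merges emission near 667 nm with signal to noise over three replicate slides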
# Sequence of Dickkopf-related protein 1 (Homo sapiens) (O94907 whole entry, looked up): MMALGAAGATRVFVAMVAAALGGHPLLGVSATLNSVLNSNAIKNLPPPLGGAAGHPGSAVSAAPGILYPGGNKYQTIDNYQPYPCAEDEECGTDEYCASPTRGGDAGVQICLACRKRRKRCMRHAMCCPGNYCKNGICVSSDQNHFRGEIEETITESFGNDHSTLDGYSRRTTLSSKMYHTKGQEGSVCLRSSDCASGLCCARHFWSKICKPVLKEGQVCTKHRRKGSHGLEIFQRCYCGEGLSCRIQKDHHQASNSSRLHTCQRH
# [10] = system: Inhibin beta A chain (activin A); assay: INHBA (activin A) binders on microarrays, primary screen, biochemical, small-molecule microarray, 635 nm fluorescence scan (AID 1107); details: small-molecule microarray binding, higher = more signal;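 further: mouse activin A protein probed at 4.33 µg/mL on printed slides; score merges bound-protein fluorescence near 667 nm with spot signal-to-noise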
Compound,composite z-score [1],composite z-score [2],composite z-score [3],z-score [4],composite z-score [5],composite z-score [6],composite z-score [7],composite z-score [8],composite z-score [9],composite z-score [10]
CCCC=C(CCC)[C@@H](NC(=O)c1cccs1)c1ccc(C(F)(F)F)cc1,0.119,0.607,0.406,-2.16 (inactive),0.36,1.25,0.569,0.857,-0.568,0.454
CN1C=C(C(=O)OCCS(C)(=O)=O)C(C(=O)OCCS(C)(=O)=O)=CC(c2ccc(CO)cc2)=CC1C1CC1 (stereo not given),0.666,-0.0901,0.166,0.456 (inactive),0.16,-0.0888,0.353,-0.0857,0.0847,0.99
CCC[C@@H]1C[C@@]1(CCC)[C@@H](NS(=O)(=O)c1cccc2cccnc12)c1ccc(Cl)cc1,-0.318,0.916,1.1,0.109 (inactive),0.044,-0.594,-0.484,-0.445,-0.35,1.04
COc1ccc([Si](C)(C)[C@@H]2[C@@H](CC(=O)N3CCC[C@H]3CO)O[C@]3(C(=O)N(c4ccccc4)c4ccccc43)[C@H]2C)cc1,0.977,0.0231,-0.169,-2.29 (inactive),0.613,1.23,0.501,1.4,0.85,0.748
COC(=O)[C@@]1(Cc2ccccc2)[C@H]2c3cc(C(=O)N(C)C)n(Cc4ccsc4Br)c3C[C@H]2CN1C(=O)c1ccccc1,-0.0533,0.894,1.17,-1.3 (inactive),1.02,0.439,-0.354,1.12,-0.506,0.669
C=CCOC(=O)[C@H]1[C@@H]2C(=O)O[C@@H](c3ccccc3)[C@@H](c3ccccc3)N2[C@@H](c2ccc(OCCOC(=O)[C@H]3C[C@H]4C(=O)N[C@@H](CCCC[N+](C)(C)C)C(=O)N4[C@H]3c3ccc(O)cc3)cc2)[C@]12C(=O)Nc1ccc(I)cc12,1.48,0.177,-0.228,1.2 (inactive),0.332,0.86,0.0741,0.803,1.41,0.225
[N-]=[N+]=Nc1ccccc1[C@@H]1OC(c2ccc(OCCCO)cc2)=N[C@]1(Cc1ccccc1)C(=O)N1CCOCC1,0.839,1.05,1.11,-1.15 (inactive),1.39,1.28,0.308,1.16,0.284,0.904
COC(=O)[C@@]1(Cc2ccc(F)cc2)[C@H]2c3cc(C(=O)N(C)C)n(Cc4cc(F)c(F)c(F)c4)c3C[C@H]2CN1C(=O)c1ccccc1,0.931,0.9,1.19,-1.91 (inactive),1.16,0.744,-0.024,1.08,-0.85,0.529
CN1C(=O)C2C=CC(C(O)C#Cc3ccccc3)N(N3CCCCC3)C2C1=O (stereo not given),1.68,1.01,1.09,0.762 (inactive),0.945,0.216,0.568,0.731,0.0369,1.18
COC(=O)[C@@]1(Cc2ccc(F)cc2)[C@H]2c3cc(C(=O)N4CCCC4)n(CCCNc4ncc(C(F)(F)F)cc4Cl)c3C[C@H]2CN1C(=O)c1ccccc1,0.913,1.43,1.05,-2.38 (inactive),0.137,-0.548,0.23,-0.142,-0.808,1.17
C=CC[C@@]12N=C(c3ccc(OCCCO)cc3)O[C@@H]1c1ccccc1N(C)C2=O,1.13,0.178,0.899,-0.933 (inactive),1.38,1.32,0.166,0.964,0.498,1.1
O=C(CS)NCCCCCCNC(=O)[C@@H]1C[C@@H]2C(=O)NCC(=O)N2[C@@H]1c1cccc(OCCO)c1,1.49,-0.293,0.632,0.288 (inactive),0.331,0.837,-0.149,-0.16,0.139,-0.755
O=C1N[C@@H](Cc2ccccc2)C(=O)N2[C@@H]1C[C@@H](C(=O)O)[C@H]2c1cccc(OCCO)c1,1.56,0.0092,0.18,0.152 (inactive),1.45,1.29,0.334,0.798,1.18,0.806
C=C(C)[C@@H]1CC=C(C(O)C2C=CC3C(=O)N(C)C(=O)C3N2Nc2ccccc2)CC1 (stereo not given in full),0.433,0.344,0.581,1.98 (inactive),1.03,1.03,0.928,1.42,1.11,1.43
O=C(c1ccccc1)N1C(=O)[C@@]2(Cc3ccccc31)N=C(c1ccc(OCCCO)cc1)O[C@H]2c1ccccc1,1.64,1,0.965,-0.663 (inactive),1.06,1.33,0.782,1.22,0.973,0.992
O=C1N(Cc2ccccc2)c2ccccc2[C@@H]2OC(c3ccc(OCCCO)cc3)=N[C@]12CCS(=O)(=O)c1ccccc1,0.833,0.562,0.78,1.2 (inactive),0.17,0.251,-0.24,0.0891,0.0435,1.07
